Results as given in PubChem BioAssay (NCI).
Where “and” joins values, the source holds several entries; their conditions need not be identical. Identical values can stand only once. Compounds without any hit were thinned out: in the full panel of roughly 83,000, 20% have a hit.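 Testing used 96-well plates and a 48-hour single-concentration exposure. Example: -40 means 40% of the starting cells died.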 Calls of active or inactive are those of the source. Rule for the calls: active = growth percent below 10; inactive = the rest.

Each compound was assayed on MDA-MB-468 breast (assay: NCI-60 one-dose screen, 48 h (100 = growth as untreated, 0 = no growth, -100 = all killed)). Conditions: 10 µM unless noted.
`CC(C)Nc1ccc(Nc2ccc(NC(C)C)cc2)cc1` was tested, and the growth was -7.07% (active). With `COc1ccc(/C=C/C(=O)Nc2ccc(-c3nc4ccc(F)cc4s3)cc2)cc1` the growth was -12.9% (active). `S=C1SCN(CCc2ccccc2)CN1CCc1ccccc1` was tested, and the growth was 9.02% (active). `Cn1ccnc1C(=O)/C=C/c1ccc(C(=O)Nc2nc3ccccc3[nH]2)cc1` was tested, and the growth was -3.55% (active). In the case of `COc1ccc2c(c1)Oc1nc(N)c(C#N)c(N)c1C2Sc1ccc(O)cc1` (stereo not given), the growth is reported as 18.8% (inactive). In the case of `Clc1nc(Nc2ccccc2)nc(Nc2ccccc2)n1`, the growth is reported as 57.3% (inactive). For `O=C(Nc1cccc(N=Cc2c(O)ccc3ccccc23)c1)c1ccccc1`, the growth was 98.9% (inactive). In the case of `COc1cc(OC)cc(-c2cc(-c3c[nH]c4ccccc34)nc(-c3c[nH]c4ccccc34)c2C#N)c1`, the growth is reported as 92.2% (inactive). `CCCCn1c(-c2ccc(C(=O)O/N=C(\N)c3ccc(OC)cc3)cc2)nc(-c2ccccc2)c1-c1ccccc1` was tested, and the growth was -14.4% (active). With `Cc1cn(-c2cc(C(=O)Nc3cccc(C#Cc4cccc5[nH]nc(N)c45)c3)cc(C(F)(F)F)c2)cn1` the growth was 69.6% (inactive). For `S=c1[nH]cccc1-c1nnc2n1Nc1nc3ccccc3cc1CS2`, the growth was 102% (inactive). `C[C@]12CCC3c4ccc(O)cc4C[C@@H](CCCCCCCCCS(=O)CCCC(F)(F)C(F)(F)F)C3C1CC[C@@H]2O` (stereo not given in full) was tested, and the growth was 88% (inactive). `COc1cc(/C=N/Nc2ccccc2F)cc(OC)c1OC` was tested, and the growth was 97% (inactive). In the case of `O=C(CCN1CCOCC1)Nc1ccc(Cn2nnc3c2C(=O)c2nnn(Cc4ccc(NC(=O)CCN5CCOCC5)cc4)c2C3=O)cc1`, the growth is reported as -72.2% (active). `COC(=O)C(C)NS(=O)(=O)/N=C1\NC(=O)NC1=C(Cl)Cl` (stereo not given) was tested, and the growth was 91.4% (inactive). For `CCC(CC)(N(CC(=O)O)CC(=O)O)C(CC)(CC)N(CC(=O)O)CC(=O)O`, the growth was 127% (inactive). With `N#C/C(C(=O)c1ccccc1)=C1/C(=O)Nc2ccc(Br)cc21` the growth was 102% (inactive). For `Nc1cc2ccncc2c2ccccc12`, the growth was 71.7% (inactive). In the case of `O=C(NCc1cn(Cc2cccc(Oc3ccccc3)c2)nn1)c1cccnc1Nc1ccc(F)cc1`, the growth is reported as 33.5% (inactive). In the case of `CCN1C(=S)N(CC)C2C1NN=C1SC(c3ccccc3)=CC(=O)N12` (stereo not given), the growth is reported as 92.6% (inactive). `Cc1ccc(-n2nc3n(/c2=N\C(=O)NS(=O)(=O)c2ccc(C)cc2)CCN3C2=NCCN2)cc1` was tested, and the growth was 114% (inactive). In the case of `CCCSc1nc2ccc(C)cc2cc1/C=[N+](\[O-])c1ccccc1`, the growth is reported as 88.4% (inactive). In the case of `COc1cc2nc(-c3ccc(Cl)cc3)cc(OCCCN3CCOCC3)c2cc1OC`, the growth is reported as 59.9% (inactive). In the case of `N#C/C(=C\c1ccc(-c2ccc(Cl)cc2Cl)o1)c1ccc(F)cc1`, the growth is reported as 96.3% (inactive). In the case of `C#CCOc1cccc(Nc2ncnc3c(NC(=O)C=C)cccc23)c1`, the growth is reported as -15.2% (active). In the case of `COc1cc(-c2cc(C(=O)N3CCN(C(=O)c4ccccc4NCc4ccco4)CC3)nc3cc(-c4ccccc4)nn23)cc(OC)c1OC`, the growth is reported as 0.207% (active). With `COc1cc2nc(Nc3cccc(NC(C)=O)c3)nc(N)c2cc1OC` the growth was 88.8% (inactive). In the case of `COc1ccc(-c2nc3sc(-c4ccc(Cl)cc4)cn3n2)cc1`, the growth is reported as 33.4% (inactive). For `CC/C=C\C[C@H]1CC=C2C(=O)C=C[C@@H]2CC=CCCCC(=O)O[C@@H](CCCCC)CC=C2C(=O)C=C[C@@H]2CC=CCCCC(=O)O[C@@H](CCCCC)CC=C2C(=O)C=C[C@@H]2CC=CCCCC(=O)O[C@@H](CCCCC)CC=C2C(=O)C=C[C@@H]2CC=CCCCC(=O)O1`, the growth was 29.8% [7.9 µM] (inactive). For `O=C(Nc1ccc(OS(=O)(=O)c2ccccc2)cc1)C12CC3CC(CC(C3)C1)C2`, the growth was 40.5% (inactive). For `CC(=O)Nc1ccc(OC(C)=O)cc1`, the growth was 5.17% (active) and 92.5% (inactive). With `O=C(/C=C/c1ccccc1)c1cccc(OCCCOc2cccc(C(=O)/C=C/c3ccccc3)c2)c1` the growth was 93.9% (inactive). For `COCCNC(C(=O)c1ccccc1)c1ccccc1` (stereo not given), the growth was 90.8% (inactive). With `COc1cc(C(=O)N/N=C/c2cc3cc(OCc4ccccc4)ccc3nc2OC)cc(OC)c1OC` the growth was 85.2% (inactive). For `COc1ccc(NC(=O)c2ccc(-c3ccccc3)cc2)c(C(N)=O)c1`, the growth was 109% (inactive). For `Cc1ccc(-c2cc(-c3ccccc3C)[nH]c(=O)c2C#N)s1`, the growth was 99.3% (inactive). For `CCOC(=O)c1sc2ncnc(Nc3ccc4c(cnn4C(=O)Nc4ccccc4)c3)c2c1C`, the growth was 78.1% (inactive). With `Nc1ncnc2c1ncn2C1OC(CO)C2OC21` (stereo not given) the growth was 93.5% (inactive). With `C=CCn1c2ccccc2c2c3c(c4c5ccccc5n(CC=C)c4c21)C(=O)N(O)C3=O` the growth was 24% (inactive). For `Nc1nc(N)c2c(ccc3nccc32)[nH]1`, the growth was 34.9% (inactive).
